Assay results as given in paper PMC6919601, “Identification of Plasmodium dipeptidyl aminopeptidase allosteric inhibitors by high throughput screening” (PLoS ONE, 2019).
Hit rate of the full screen: of about 110,000 compounds, about 230 (0.21%) showed an effect of 50% or more. The sample holds strong results, similar compounds and a random draw of the others, so the mix is not that of the screen.

Molecular target: DPAP1 (Plasmodium falciparum, UniProt Q8IIJ9)
Assay: primary screen, percent inhibition; read by cleavage of a fluorogenic dipeptide substrate; higher = more effect of the substance
Parameters: species or system P. falciparum D10 trophozoite lysates; single well
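Also: 30 min substrate incubation versus DMSO and 10 µM JCP410 controls.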

DPAP1, sequence (Q8IIJ9 whole entry, looked up): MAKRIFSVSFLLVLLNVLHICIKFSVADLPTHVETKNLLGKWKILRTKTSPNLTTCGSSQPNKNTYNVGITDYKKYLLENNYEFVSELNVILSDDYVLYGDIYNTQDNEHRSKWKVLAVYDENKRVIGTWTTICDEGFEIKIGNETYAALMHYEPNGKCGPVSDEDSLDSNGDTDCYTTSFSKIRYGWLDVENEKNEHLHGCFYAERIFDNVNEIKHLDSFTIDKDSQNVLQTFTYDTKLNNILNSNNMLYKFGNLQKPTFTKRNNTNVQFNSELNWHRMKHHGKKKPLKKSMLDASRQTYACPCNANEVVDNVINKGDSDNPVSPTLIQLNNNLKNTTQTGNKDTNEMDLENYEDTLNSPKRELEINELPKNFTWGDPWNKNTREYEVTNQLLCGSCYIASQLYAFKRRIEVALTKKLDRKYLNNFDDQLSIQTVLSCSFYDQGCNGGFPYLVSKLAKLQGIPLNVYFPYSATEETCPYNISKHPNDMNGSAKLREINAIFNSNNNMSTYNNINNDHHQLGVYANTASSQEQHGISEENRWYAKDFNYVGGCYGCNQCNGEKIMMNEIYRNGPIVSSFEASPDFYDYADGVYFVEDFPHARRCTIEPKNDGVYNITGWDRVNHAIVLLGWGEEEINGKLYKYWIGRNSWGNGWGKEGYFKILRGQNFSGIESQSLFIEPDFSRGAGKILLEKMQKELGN

| SMILES | % Inhibition @ 10 uM [%] |
| --- | --- |
| COc1cc(C2C(C#N)=C(N)OC3=C2C(=O)CCC3)ccc1OCC(=O)Nc1ccc(C)cc1C (stereo not drawn) | 0.851 |
| CCOC(=O)/C=C(\C)N1N=C2c3cc(OC)ccc3CCC2C1c1ccc(OC)cc1 (stereo not drawn) | -4.49 |
| CCOC(=O)/C=C(\C)N1N=C2c3ccc(OC)cc3CCC2C1c1ccc(F)cc1 (stereo not drawn) | -1.77 |
| CCOC(=O)c1cnn(C(C)(C)C)c1C1CCN(C(=O)OC(C)(C)C)CC1 | -2.83 |
| CCNc1nc(-c2ccccc2)cs1 | 89.1 |
| CCc1nn(-c2cc(Oc3ccccc3)ncn2)c(N)c1C(N)=O | 0.686 |
| O=C(O)CCC(=O)Nc1ccc(S(=O)(=O)NC2CCCCC2)cc1 | 1.49 |
| Cc1cccc(N2C(=O)C3C4c5ccccc5C(C)(c5ccccc54)C3C2=O)c1 (stereo not drawn) | 2.6 |
| Cc1cc(C)c(C)c(C2C(C#N)=C(N)SC(N)=C2C#N)c1C | 4.22 |
| CCN(CC)C1=NC(C(F)(F)F)(C(F)(F)F)N=C(c2ccc(OC)cc2)O1 | -3.53 |
| CC1=CC2=NC(=O)/C(=C\c3cccn3CCCOc3ccc(C)cc3)C(=N)N2O1 | -1.43 |
| CSCCCN(C)CCc1ccccn1 | -7.56 |
| COc1ccc2nc3sc(C(=O)NCCCN4CCc5ccccc5C4)cc3cc2c1 | 64.7 |
| COc1ccc(CN2CSC3=C(C#N)C(c4ccc(C)cc4)CC(=O)N3C2)cc1 (stereo not drawn) | 43.8 |
| COc1ccc(C2CC(=O)N3CN(Cc4ccccc4)CSC3=C2C#N)cc1OC (stereo not drawn) | 6.73 |
| COc1ccc(-c2ccc(C(=O)N3CCOCC3)cc2)cc1 | 85.3 |
| OCCN(Cc1ccccc1)CC1CC=CCC1 (stereo not drawn) | 1.38 |
| CN1CCN(C(=O)c2ccc(-c3ccccc3)cc2)CC1 | 2.6 |
| N#Cc1c(-c2ccccc2)cc(-c2ccccc2)c(C#N)c1N | 0.716 |
| COc1ccc2cc3cc(C(=O)N(C)Cc4ccccc4)sc3nc2c1 | 0.402 |
| COc1cc(C2NCCc3c2[nH]c2ccccc32)ccc1OC(C)C (stereo not drawn) | 1.02 |
| CSc1nc(N)c2c3c(sc2n1)CN(Cc1ccccc1)CC3 | -1.66 |
| Cc1c(CNC(=O)c2cc(-c3ccccc3)nc3ccc(Br)cc23)cnn1C | -2.9 |
| O=c1[nH]c(=S)[nH]c2sc3c(c12)CCN(Cc1ccccc1)C3 | 1.4 |
| Cc1ccc(-c2nn3c(C4COc5ccccc5O4)nnc3s2)cc1C (stereo not drawn) | 2.89 |

| SMILES | % Inhibition @ 10 uM [%] |
| --- | --- |
| Cc1cc(C)c(S(=O)(=O)N2CCCc3ccccc32)c(C)c1 | 1.83 |
| CC(=O)c1cccc(NC(=O)c2ccc(N(C)S(=O)(=O)c3ccc(C)cc3)cc2)c1 | 5.24 |
| Cc1[nH]nc(O)c1C(c1c(O)n[nH]c1C)c1c[nH]c2ccccc12 | -6.24 |
| Cc1nc2c(nc(C)n2-c2ccccc2)s1 | 2.92 |
| CN1CSC2=C(C#N)C(c3cccc(OCc4ccccc4)c3)CC(=O)N2C1 (stereo not drawn) | 71.1 |
| Cc1ccc2c(c1Br)C1(C(=O)N2)C(C#N)=C(N)Oc2cc(N)ccc21 (stereo not drawn) | 5.35 |
| O=C(NCc1ccc(F)cc1)c1noc2c1CCc1ccccc1-2 | -9.28 |
| CCOc1ccc(-n2nc3ccc(NC(=O)c4ccc5c(c4)OCCO5)cc3n2)cc1 | 17.9 |
| Cc1nnc(N2CCC(C(=O)NCCc3ccc(Cl)cc3)CC2)c2nn(-c3ccccc3)c(C)c12 | 0.58 |
| CCSc1nc(-c2ccc(OC)cc2)cc(C(F)(F)F)c1C#N | -1.4 |
| N#CC1=C2SCN(C3CCCCC3)CN2C(=O)CC1c1cccc2ccccc12 (stereo not drawn) | 53.8 |
| CCCNC(=O)c1cc2n(n1)C(C(F)(F)F)CC(c1ccc(Br)cc1)N2 (stereo not drawn) | -0.67 |
| Cc1sc2[nH]c(=S)n(-c3ccccc3)c(=O)c2c1C | 72.2 |
| COc1ccc2nc3sc(C(=O)N4CCOCC4)cc3cc2c1 | 89.7 |
| Cc1ccc(-c2csc(C3C(N)=NC(S)=C(C#N)C34CCCCC4)n2)cc1 (stereo not drawn) | 89.8 |
| Cc1cc(-c2ccco2)c(C#N)c(N)n1 | 1.38 |
| CC(=O)c1ccc(N2CCN(Cc3ccc(C)cc3C)CC2)cc1 | -5.11 |
| Cn1nc(C(=O)NCc2ccc3c(c2)OCO3)c2c1-c1ccccc1S(=O)(=O)C2 | -3.8 |
| CCOc1ccc(-c2cc(C)n3nc(C(=O)NCc4ccco4)cc3n2)cc1 | 0.221 |
| CCOC(=O)N1CCC(NC(=O)Cc2cn(C)c3ccccc23)CC1 | -2.41 |
| Cc1ccc(S(=O)(=O)N(CC(=O)NC2CC3CCC2C3)c2ccc(Cl)cc2)cc1 (stereo not drawn) | -0.695 |
| CC12c3ccccc3C(c3ccccc31)C1C(=O)N(c3ccc(Cl)cc3)C(=O)C12 (stereo not drawn) | -1.59 |
| COc1ccc(OC)c(C2C3=C(O)CCCC3=NC(C)=C2C(=O)Nc2ccccn2)c1 (stereo not drawn) | -8.82 |
| COC(=O)C1=NNC2C(=O)N(Cc3ccccc3)C(=O)C12 (stereo not drawn) | -0.13 |
| Cc1nc2c(C(=O)n3ccnc3)cnn2c(C)c1Cc1ccccc1Cl | -0.406 |

| SMILES | % Inhibition @ 10 uM [%] |
| --- | --- |
| c1ccc(-c2csc(NCc3ccco3)n2)cc1 | -0.178 |
| Cn1cccc1/C=C1/CCC(C2CCCC2)C1=O (stereo not drawn) | -5.51 |
| c1cncc(C(c2c[nH]c3ccccc23)c2c[nH]c3ccccc23)c1 | 92.4 |
| COc1ccc(-c2nc(CSc3nnc(C)n4c3cc3oc(C)cc34)c(C)o2)cc1 | 3.61 |
| CS(=O)(=O)c1sc2nc(-c3ccc(Br)cc3)cc(-c3ccccc3)c2c1N | -1.93 |
| CCCN1C(=O)c2n[nH]c(C)c2C1c1cccnc1 (stereo not drawn) | -4.67 |
| COc1ccc(C(=O)N2CCC(N3CCCCCC3)CC2)cc1 | 1.91 |
| COc1ccc2nc3sc(C(=O)NCCN4CCOCC4)cc3cc2c1 | 3.07 |
| CC1=C(C#N)C(c2ccccc2)C2=C(O)CC(C)(C)CC2=N1 (stereo not drawn) | 2.41 |
| CC(C)CCNC(=O)c1nnc(-c2ccccc2)o1 | -3.34 |
| Cc1ccc2nc3c(cc(C(=O)NCC4CCCO4)c(=N)n3C3CCCCC3)c(=O)n2c1 (stereo not drawn) | 3.6 |
| COc1ccc2cc3cc(C(=O)NCCN4CCN(Cc5ccccc5)CC4)sc3nc2c1 | 94.4 |
| CCN1CCN(C(=O)CS(=O)(=O)Cc2nc(-c3ccc(C)cc3)oc2C)CC1 | -3.7 |
| N#Cc1c(-c2cccs2)cc(-c2ccccc2)nc1S | 20.6 |
| OC1(c2ccc(Cl)cc2)CCN(Cc2ccc(F)c(F)c2)CC1 | -7.42 |
| CCOc1ccc(C2c3c(oc4ccccc4c3=O)C(=O)N2c2nc(C)c(C(=O)OC)s2)cc1 (stereo not drawn) | 70.8 |
| CCc1c(C#N)c(S)nc(C)c1C(=O)Nc1ccccc1 | 55 |
| NC(=O)c1c(NC(=O)C2CC2)sc2c1CCCCC2 | 50.4 |
| CCOc1cc(CN2CCSCC2)ccc1O | 96.4 |
| O=C(c1ccc(Cl)cc1)N1CCN(CCN2C(=O)c3cccc4cccc(c34)C2=O)CC1 | -5.31 |
| Cc1ccc(C2C(C#N)=C(N)SC(N)=C2C#N)c(C)c1 | 27.4 |
| O=C(CN1CCCC1)Nc1c2c(nc3ccccc13)N(c1ccccc1)CC2 | 0.144 |
| COc1ccccc1CNC(=O)c1noc2c1CSc1ccccc1-2 | 62.7 |
| COc1cc(C2CC(=O)N3CN(C4CCCCC4)CSC3=C2C#N)ccc1O (stereo not drawn) | -1.28 |
| Cc1cc(C)c(C#N)c(SCc2ccccc2F)n1 | 40.7 |
